We go through 97 compounds from PubChem BioAssay AID431 (Sanford-Burnham Center for Chemical Genomics, 2006).

The campaign covered roughly 63,000 compounds. About 1,100 (1.7%) were called active. The sample as a whole holds a higher share of actives than the screen did. Potency and affinity values are given separately. Values without a mark were called inactive.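 How the source made its calls: active means compounds whose percent cytotoxicity in the single-dose primary screen, scaled between solvent and toxic-drug controls, exceeds 50; inactive means the rest.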

The test is described as follows: cytotoxicity in KRAS-transformed pancreatic duct cells, primary screen, cell-based, fluorescence, HTS (AID 431).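 Further: 0% = DMSO solvent wells and 100% = doxorubicin-treated wells.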 Particulars: HPDE-C7K KRASV12 cells, Alamar Blue viability, 48 h; at 10 µM; stronger effect = higher value. On the technique in general: The colour change of resazurin is a common sign of viable cells or microbes.
For `c1ccc(C2=Nn3c(nnc3-c3n[nH]c4c3CCC4)SC2)cc1`, the cytotoxicity was 10.4%.

Take `N#Cc1c(N2CCCC2)nc(N)c2c(N)nc(N3CCCC3)cc12`: the cytotoxicity is -2.8%.

On to `Cc1cc(C)nc(SCC(=O)c2ccc(O)cc2O)n1`, for which the cytotoxicity was -9.3%.

Consider `O=C(Cn1cc2c(n1)CCCC2)Nc1ccccc1Cl`, for which the cytotoxicity was -7.1%.

`CCOc1ccccc1C1CC(=O)NC2=C1C(=O)CCC2` (configuration not stated): the cytotoxicity was 16.8%.

Take `CCOC(=O)c1cc(C)n(CCc2ccccc2)c1C`: the cytotoxicity is 0.4%.

For the compound `O=C(CN1CCCC(O)C1)N1c2ccccc2Sc2ccc(C(F)(F)F)cc21` (configuration not stated), the cytotoxicity was -4%.

With `Cc1cc(C(=O)CN2C(=O)NC(C)(c3cccc(Br)c3)C2=O)c(C)n1Cc1ccco1` (configuration not stated), the cytotoxicity is 17%.

Take `CCOc1ccc2noc3c2c1C(=O)c1ccccc1-3`: the cytotoxicity is 23.3%.

For the compound `O=C(c1ccncc1)c1ccc(Br)cc1`, the cytotoxicity was 1.4%.

Turning to `Nc1c(NCCCN2CCOCC2)c2ccccc2oc1=O`, the cytotoxicity is 6.2%.

For `Cc1ccc(NC(=O)c2ccc(OC(=O)c3ccco3)cc2)cc1`, the cytotoxicity is -14.7%.

Turning to `Cc1ccc(Cl)cc1N1CCN(C(=O)c2cc3c(=O)n(C)c4ccccc4c3n2C)CC1`, the cytotoxicity is 38.6%.

For `COc1ccccc1OCc1ccc(C(=O)n2nc(C)c(Cl)c2C)o1`, the cytotoxicity was -1.6%.

As for `CN(C)c1ccc(C(=O)Nc2nnc(-c3ccc(Cl)cc3)o2)cc1`, the cytotoxicity is 17.7%.

In the case of `COc1ccc(-c2c(C)nn3c(N4CCN(Cc5ccccc5)CC4)cc(C)nc23)cc1OC`, the cytotoxicity is -4%.

As to `C=CCc1cccc(/C=N/c2ncn[nH]2)c1O`, the cytotoxicity is 18.3%.

Turning to `COc1ccc2cc(CN(Cc3ccco3)Cc3nnnn3C3CCCCC3)c(=O)[nH]c2c1`, the cytotoxicity is 22.4%.

In the case of `CCC(=O)Nc1ccc(OC)cc1OC`, the cytotoxicity was -5.2%.

`O=C1c2oc3ccccc3c(=O)c2C(c2cccc(Br)c2)N1Cc1ccco1` (configuration not stated): the cytotoxicity is 5.4%.

With `COc1cc2c(cc1OC)CN(C(=O)CSc1nnc3scc(-c4ccccc4)n13)CC2`, the cytotoxicity was 1.3%.

In the case of `CCOc1ccc(N2CC(C(=O)Nc3cccc(C)c3C)CC2=O)cc1` (configuration not stated), the cytotoxicity was 15.6%.

As for `COc1cc(-c2csc(C)n2)ccc1O`, the cytotoxicity was -3.1%.

`c1ccc(-c2cc(-c3nc(-c4ccccn4)no3)c3ccccc3n2)cc1`: the cytotoxicity was 60.7% (active).

Turning to `Cc1c(-c2nc(N)nc(Nc3ccc(F)cc3)n2)oc2ccccc12`, the cytotoxicity is 12%.

Consider `Cc1occc1C(=O)Nc1cc(C(F)(F)F)ccc1Cl`, for which the cytotoxicity was -12.7%.

Consider `Cc1cc(C2=CC(C)(c3cc(C)oc3C)Nc3nc(C(F)(F)F)nn32)c(C)o1` (configuration not stated), for which the cytotoxicity was 56.2% (active).

Regarding `O=C1CCCc2c1[nH]c1ccccc21`, the cytotoxicity is -0.9%.

In the case of `CCOC(=O)C1CCN(S(=O)(=O)c2ccc3c(c2)CCCN3C(C)=O)CC1`, the cytotoxicity is -5.4%.

In the case of `O=C(Nc1ccc(N2CCOCC2)cc1)Nc1ccc2nc(-c3ccco3)c(-c3ccco3)nc2c1`, the cytotoxicity was 80.3% (active).

Consider `Cc1nc(SCC(=O)O)c2oc3ccccc3c2n1`, for which the cytotoxicity was -10.8%.

As for `CC(=O)c1ccc(C(=O)Nc2nnc(-c3ccc(Cl)cc3)o2)cc1`, the cytotoxicity was 44.7%.

`Cc1cc(Nc2ccc3ccccc3c2)n2ncnc2n1`: the cytotoxicity was -8.1%.

As to `Cn1c(=O)c2c(nc(NCc3cccnc3)n2Cc2cccc(C(F)(F)F)c2)n(C)c1=O`, the cytotoxicity is -17.6%.

As for `Oc1cccc(Nc2ncnc3ccccc23)c1`, the cytotoxicity is 4.2%.

In the case of `Cc1ccc2nc(NC3=NCN(Cc4cccnc4)CN3)nc(C)c2c1`, the cytotoxicity is 5.9%.

As to `Cc1ccc2cc(CN(C(=O)c3ccco3)c3ccccc3)c(=O)[nH]c2c1`, the cytotoxicity was -0.6%.

In the case of `O=C(Cc1cccs1)Nc1ccc(C(=O)O)cc1`, the cytotoxicity was -2.8%.

As for `CC1CCCN(CCCNC(=O)c2coc3nc4ccccc4nc23)C1` (configuration not stated), the cytotoxicity was 9.2%.

Regarding `Cc1ccc(CCNC(=O)c2nnn(-c3cc(C)cc(C)c3)c2N)cc1`, the cytotoxicity is 8.1%.

`C#CCSC1=C(C#N)C(c2cccs2)C(C(=O)OCC)=C(C)N1` (configuration not stated): the cytotoxicity is 53.6% (active).

Regarding `O=c1c(-c2ccccc2)coc2c(CN3CCCC3)c(O)ccc12`, the cytotoxicity is -6.5%.

In the case of `Cc1ccc(/C(O)=C2\C(=O)C(=O)N(c3cc(C)on3)C2c2cccc(Br)c2)cc1` (configuration not stated), the cytotoxicity was 48.2%.

Consider `CCn1c(SCC(=O)c2ccc(Cl)cc2)nnc1-c1ccoc1C`, for which the cytotoxicity is 12.2%.

Turning to `CCOc1cccc2cc(-c3nnc(-c4ccccc4)o3)c(=O)oc12`, the cytotoxicity is -3.1%.

`CN(C)C=C1C(=O)c2ccccc2C1=O`: the cytotoxicity was 48%.

For `Cc1cc(NC(=O)c2c(F)c(F)c(F)c(F)c2F)no1`, the cytotoxicity is -11.5%.

As to `CCOC(=O)c1[nH]c2c(c1C)C(=O)CC(c1ccc(OCC)c(OC)c1)C2` (configuration not stated), the cytotoxicity was -1.2%.

`COc1ccc(OC)c(S(=O)(=O)N2CCc3ccccc32)c1`: the cytotoxicity is 18.5%.

Take `Cc1cc(N2C(=O)C(=O)/C(=C(/O)c3ccc(F)cc3)C2c2ccc(Cl)cc2)no1` (configuration not stated): the cytotoxicity is 37.6%.

Take `CC(=O)Nc1cc(C(F)(F)F)ccc1N1CCOCC1`: the cytotoxicity is -2.7%.

With `CCc1nc(N2CCCC2)c(C#N)c2c1CCCC2`, the cytotoxicity is -11.1%.

Take `Cc1ccc(O)c(N=CC2=C(O)c3ccccc3C2=O)c1`: the cytotoxicity was 52.6% (active).

On to `C=CCn1c(N)nc2ccccc21`, for which the cytotoxicity was -9.7%.

On to `COc1ccc(S(=O)(=O)N(C)CC(=O)N2CCC(C)CC2)cc1Cl`, for which the cytotoxicity is 9.5%.

As to `COc1cccc2c1C(=O)c1c(O)c3c(c(O)c1C2=O)C[C@@](O)(C(=O)CO)C[C@@H]3O[C@H]1C[C@H](N)[C@H](O)[C@H](C)O1`, the cytotoxicity was 98.7% (active).

For the compound `CCCCNC(=O)c1sc(=S)n2c1[nH]c(=O)c1ccccc12`, the cytotoxicity is 62.6% (active).

In the case of `COc1ccc(C2NC(=O)c3n[nH]c(C)c32)c(OC)c1` (configuration not stated), the cytotoxicity is 2.8%.

In the case of `COCCCNc1nc2c(c(=O)[nH]c(=O)n2C)n1CCCc1ccccc1`, the cytotoxicity is -3.8%.

As to `COc1ccc2[nH]c3c(N4CCN(Cc5ccc6c(c5)OCO6)CC4)ncnc3c2c1`, the cytotoxicity was 53.7% (active).

Regarding `N#Cc1c(NC(=O)Cn2c(=O)oc3ccccc32)oc(-c2ccccc2)c1-c1ccccc1`, the cytotoxicity is 52% (active).

As to `COCc1nnc(NC(=O)c2ccc(S(=O)(=O)N(C)c3ccccc3)cc2)o1`, the cytotoxicity is 36.3%.

On to `Cn1nc(-c2ccc(N3CCCCC3)c(NC(=O)c3ccco3)c2)c2ccccc2c1=O`, for which the cytotoxicity is 57.8% (active).

For the compound `O=C(NC1CCCc2ccccc21)C1CCN(S(=O)(=O)c2cnc[nH]2)CC1` (configuration not stated), the cytotoxicity was -2.5%.

Turning to `COc1cccc(-n2nnnc2SCC(=O)c2cc(OC)ccc2OC)c1`, the cytotoxicity is -8.2%.

In the case of `O=C(C1CC1)N1CCc2cc(Br)cc(S(=O)(=O)NCCCN3CCCC3)c21`, the cytotoxicity is 1.3%.

With `c1ccc(-c2nc(NCCCN3CCOCC3)c3ccccc3n2)cc1`, the cytotoxicity is 5.9%.

Regarding `O=C(CN1CCN(CCOCCO)CC1)N1c2ccccc2Sc2ccc(Cl)cc21`, the cytotoxicity was -26%.

Consider `CCC(c1nnnn1Cc1ccco1)N(CCc1ccccc1)Cc1cc2cc(C)ccc2[nH]c1=O` (configuration not stated), for which the cytotoxicity was 36%.

As for `c1ccc2c(c1)nc(N1CCOCC1)c1c3ccccc3[nH]c21`, the cytotoxicity is -52.3%.

On to `CC1CCCCN1CC(=O)Nc1sc2c(c1C#N)CCC2` (configuration not stated), for which the cytotoxicity was -11.1%.

For the compound `CCOC(=O)Nc1ccc2c(c1)N(C(=O)CCN1CCOCC1)c1ccccc1S2=O` (configuration not stated), the cytotoxicity was 69.3% (active).

Take `Cc1cc(-c2ccccc2)nc(N2CCN(c3ccccn3)CC2)n1`: the cytotoxicity was 5.4%.

As for `Cc1cc(=O)n2[nH]c(C)c(-c3ccccc3)c2n1`, the cytotoxicity was -7%.

For `CCN(CC)c1ccc2cc(-c3nc4ccccc4[nH]3)c(=O)oc2c1`, the cytotoxicity was 42.2%.

With `COc1ccccc1N1CCN(CC(O)COc2c(OC)cccc2OC)CC1` (configuration not stated), the cytotoxicity was 3.7%.

Take `CCc1nc(NC2CCCCC2)c(C#N)c2c1COC(C)(C)C2`: the cytotoxicity was 62% (active).

As for `Nc1c(S(=O)(=O)c2ccccc2)c2nc3ccccc3nc2n1/N=C/c1ccco1`, the cytotoxicity is 45.3%.

Turning to `Cc1ccc(C)c(OCC(=O)Nc2ccc3c(c2)OCO3)c1`, the cytotoxicity was -3.1%.

For the compound `CCOC(=O)c1ccc(NC(=O)CCc2nc(-c3ccccc3Cl)no2)cc1`, the cytotoxicity is 76.1% (active).

For the compound `O=C(Nc1ccc(S(=O)(=O)N2CCCCCC2)cc1)c1ccc(Br)o1`, the cytotoxicity is 55.5% (active).

In the case of `Cc1ccc(C2CC(=O)Nc3cc4c(cc32)OCCO4)s1` (configuration not stated), the cytotoxicity is 7.5%.

For `Clc1ccc(-c2nnc(-c3ccccc3Cl)o2)cc1`, the cytotoxicity was 13.7%.

In the case of `CCn1c(SCC(=O)c2cc(OC)ccc2OC)nnc1C1CC1`, the cytotoxicity is 4.1%.

Take `O=C(c1nc2nc(-c3ccc(Cl)cc3)cc(C(F)(F)F)n2n1)N1CCOCC1`: the cytotoxicity is 3.6%.

As to `Cc1nnc(SCC(=O)NCc2cccs2)n1-c1ccccc1`, the cytotoxicity is -5.1%.

On to `O=C(Nc1nc2ccccc2n1CCN1CCCCC1)c1ccco1`, for which the cytotoxicity is -5%.

Regarding `O=C1CN(C(=O)c2ccc(Br)o2)C(c2ccccc2)c2cc(F)ccc2N1` (configuration not stated), the cytotoxicity is 3%.

As to `CSc1ccccc1NC(=O)c1ccco1`, the cytotoxicity is 4.6%.

In the case of `CCOc1cc(C2C(C#N)=C(N)OC3CCCC(=O)C32)ccc1OCCN1CCOCC1` (configuration not stated), the cytotoxicity was -27%.

For the compound `Fc1ccc2[nH]c3c(N4CCN(c5ccccc5)CC4)ncnc3c2c1`, the cytotoxicity was -3.9%.

With `Oc1ccc2c(c1)oc1cc(O)ccc12`, the cytotoxicity is 57% (active).

On to `COc1ccc2c(c1)Sc1ccccc1N2CCN(C)C`, for which the cytotoxicity is 27.8%.

For the compound `CCn1c(CNc2nc(-c3ccccc3)cs2)nnc1SCC(=O)NCc1ccco1`, the cytotoxicity is -32.7%.

On to `NC(=O)c1c(NC(=O)c2cccs2)sc2c1CCCCCC2`, for which the cytotoxicity was 57.6% (active).

As to `CSc1nnc(-c2nnc(SC)n2-c2ccccc2)n1-c1ccccc1`, the cytotoxicity was -8.3%.

As for `O=C(NCc1ccccc1)c1cccc(NC(=O)c2ccco2)c1`, the cytotoxicity was 35.4%.
